Bioassay records: PubChem BioAssay, Sanford-Burnham Center for Chemical Genomics
Most compounds without a hit are left out; they make up all but 31% or so of the library.
CYP2C9 inh: blockers of cytochrome P450 2C9 activity – biochemical, luminescence, ADME assay, primary screen; P11712; CYP2C9 Supersomes, luciferin-H conversion; inhibition, % at 5 µM; actives 20% (n = 96,000); AID 777, 2007;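 active = blocking of liver enzyme CYP2C9 beyond about 50% at 5 µM, limit read from the data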
Target sequence (P11712 whole entry, looked up): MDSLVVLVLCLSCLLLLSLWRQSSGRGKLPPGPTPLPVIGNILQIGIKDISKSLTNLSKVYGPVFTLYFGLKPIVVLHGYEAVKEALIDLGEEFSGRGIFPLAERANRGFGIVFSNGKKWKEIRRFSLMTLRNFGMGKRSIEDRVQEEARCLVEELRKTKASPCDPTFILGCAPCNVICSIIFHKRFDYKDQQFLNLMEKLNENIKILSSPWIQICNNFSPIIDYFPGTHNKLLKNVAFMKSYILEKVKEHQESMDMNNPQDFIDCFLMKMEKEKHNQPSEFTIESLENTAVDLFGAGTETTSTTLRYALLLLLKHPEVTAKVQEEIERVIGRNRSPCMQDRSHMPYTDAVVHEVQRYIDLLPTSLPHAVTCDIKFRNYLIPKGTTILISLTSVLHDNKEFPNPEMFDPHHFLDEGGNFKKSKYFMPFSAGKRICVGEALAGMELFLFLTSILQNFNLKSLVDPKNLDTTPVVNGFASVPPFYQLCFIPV
CYP2C19 activ: human CYP2C19 activators, primary screen, biochemical, luminescence; recombinant CYP2C19, luciferin-H EGE luminescence; stronger effect = higher value; 0 = fully inhibited enzyme, 1 = untreated enzyme; activation factor at 5 µM; 96,000 tested, under 10 active;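 active = activation factor of at least 2 at 5 µM in the primary screen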
CYP2C19 inh: blockers of cytochrome P450 2C19 activity – biochemical, luminescence, ADME assay, primary screen. AID 778, 2007. P33261. CYP2C19 Supersomes, luciferin-H EGE luminescence, 30 min. actives 21% (n = 96,000). inhibition, % at 5 µM;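 active = CYP2C19 inhibition above a set limit at 5 µM in the primary screen, cut at about 50% in these data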
PLAP activator: PLAP enzyme activators, biochemical, luminescence, HTS | Alkaline phosphatase, placental type (Homo sapiens), P05187 | purified PLAP enzyme, luminescent substrate read-out; stronger effect = higher value | activation fold at 20 µM | actives 1.2% (n = 96,000); in the data active = activation fold above about 2
CYP2C9 activ: human CYP2C9 activators, primary screen, biochemical, luminescence. recombinant CYP2C9, luciferin-H conversion; stronger effect = higher value; factor 1 = untreated enzyme, 0 = blocked. AID 1024, 2008. Cytochrome P450 2C9 (Homo sapiens), P11712. actives 1.4% (n = 96,000). activation factor at 5 µM;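 active = activation factor of 2 or more for CYP2C9 at a 5 µM dose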
Hits are given with their value; . = inactive.

SMILES	CYP2C9 inh	CYP2C19 activ	CYP2C19 inh	PLAP activator	CYP2C9 activ
Brc1cccc(OCCn2ccnc2)c1	64	.	93	.	.
Brc1ccccc1CN1CCC(N2CCCCC2)CC1	.	.	.	.	.
O=C(NCc1ccco1)c1cccc(-c2nnc(-c3ccccc3)o2)c1	82	.	71	.	.
Cc1cc(NC(=O)c2cc(-c3ccccc3)on2)n(-c2ccccc2)n1	.	.	.	.	.
Cc1ccc(NC(=O)CN(C)C(=O)CSc2nc3ccccc3c(=O)n2Cc2ccco2)cc1	79.3	.	.	.	.
Nc1ccc(Cl)cc1/C(=N/O)c1ccccc1	55.9	.	77.9	.	.
N#Cc1ccsc1NC(=O)COc1ccc(-c2nnco2)cc1	95.3	.	77.5	.	.
CC(C)c1nc2ccc(NC(=O)C34CC5CC(CC(C5)C3)C4)cc2[nH]1	.	.	.	2	.
COc1cccc(CNC(=O)C2CCN(S(=O)(=O)N3CC(C)CC(C)C3)CC2)c1 (stereo not drawn)	.	.	.	.	.
Cc1[nH]ccc(=O)c1OCc1c(Cl)cccc1Cl	.	.	.	.	.
COCCn1nnnc1C(C(C)C)N(Cc1cccnc1)Cc1cc2cc(OC)ccc2[nH]c1=O (stereo not drawn)	.	.	.	.	.
Cc1csc(NC(=O)CSc2nnc(-c3ccncc3)o2)n1	.	.	54.8	.	.
O=C(NC1CCCc2ccccc21)C1CCC(CNS(=O)(=O)c2cccc3nsnc23)CC1 (stereo not drawn)	.	.	.	.	.
C/C(=N/NS(=O)(=O)c1ccc(Br)cc1)c1ccc(NC(=O)c2ccc(C)o2)cc1	98	.	.	.	.
CCCCn1c(=NC(=O)c2cccnc2)c(C#N)cc2c(=O)n3cccc(C)c3nc21	.	.	.	.	.
COC(=O)C1(C(O)C(=O)c2ccc(C)cc2C)CCCCC1 (stereo not drawn)	.	.	64	.	.
O=C(O)c1ccc(Cl)c(S(=O)(=O)N2CCCCCC2)c1	.	.	.	.	.
COc1ccc(N2C(=O)CC(S/C(N)=N/N=C(\C)c3cccs3)C2=O)cc1 (stereo not drawn)	.	.	.	.	.
c1cc2nnnn2nc1N1CCCCC1	.	.	.	.	.
CC(C)c1nnc(NC(=O)CCC(=O)Nc2ccc(F)cc2)s1	.	.	.	.	.
CCN(CC)c1ccc(NC(=O)COC(=O)CCC(=O)c2ccc(F)cc2)cc1	.	.	.	.	.
CS(=O)(=O)N1CCCC(C(=O)NCCCN2CCN(Cc3ccccc3)CC2)C1 (stereo not drawn)	59	.	.	.	.
Cc1ccccc1CS(=O)(=O)c1nnc([C@H](CC(C)C)NC(=O)OC(C)(C)C)o1	76	.	.	.	.
Cc1ncc([N+](=O)[O-])n1CCOC(=O)Nc1ccc(Cl)c(Cl)c1	.	.	.	.	.
COc1ccc(C(=O)NCCc2nnc(SCC(=O)Nc3ccccc3)n2C)cc1	.	.	.	.	.
SMILES	CYP2C9 inh	CYP2C19 activ	CYP2C19 inh	PLAP activator	CYP2C9 activ
O=C(NCCCCC(NC(=O)c1ccc([N+](=O)[O-])cc1)C(=O)O)c1ccc([N+](=O)[O-])cc1 (stereo not drawn)	.	.	.	.	.
CCOC(=O)c1c(-c2ccccc2)oc2ccc(O)c(CN3CCOCC3)c12	.	.	56	.	.
CCOc1ccc(C2c3c(oc4ccccc4c3=O)C(=O)N2CCCN2CCOCC2)cc1 (stereo not drawn)	.	.	.	.	.
NC(=O)c1cnn2c(C(F)(F)F)cc(-c3ccc(F)cc3)nc12	.	.	.	.	.
COC(=O)c1sc(=S)n(-c2cccc(Cl)c2)c1N	.	.	.	.	.
CCCS(=O)(=O)c1c(S(=O)(=O)CCC)c2ccccn2c1C(=O)OC	52	.	.	.	.
COc1cc(OC)cc(-c2nnc(SCC(=O)N(C(C)C)C(C)C)o2)c1	.	.	72	.	2.3
CC1Cc2ccccc2N1C(=O)CCS(=O)(=O)c1cccc2nonc12 (stereo not drawn)	.	.	.	.	.
COC(=O)[C@H](CCSC)NC(=O)NC1CCN(Cc2ccccc2)CC1	.	.	.	.	.
CN(C)NC(=S)Nc1ccc(Cl)cc1	.	.	91	.	.
CCOCCCNC(=O)c1cc2c(-c3ccc(Cl)cc3)nn(C)c2s1	.	.	61.3	.	.
CCOC(=O)c1ccc(NC(=O)CCc2nc(-c3cccc(C)c3)no2)cc1	52.0	.	.	.	.
Cc1ccc(-n2c(Cc3cccn3C)nnc2SCC(=O)Nc2ccc3c(c2)OCO3)cc1	56.1	.	.	.	.
COc1cccc2cc(C(=O)n3ccc(C)n3)c(=O)oc12	.	.	.	.	.
O=C(COC(=O)CCC(=O)c1cccs1)Nc1ccc(S(=O)(=O)N2CCOCC2)cc1	88.6	.	.	.	.
O=C(c1ccc(Br)o1)N1CCN(Cc2ccc3c(c2)OCO3)CC1	62	.	90	.	.
CCOC(=O)C1C(=O)N(C(=O)c2ccc(OC)cc2)CC1c1ccccc1 (stereo not drawn)	.	.	.	.	.
Cn1c(=O)c2c(n(Cc3ccccc3)c1=O)NC(=O)C2CC(=O)NCc1cccc(Cl)c1 (stereo not drawn)	.	.	.	.	.
COc1ccc(-c2nn(CC(=O)Nc3ccc(Cl)c(Cl)c3)c(=O)c3ccccc23)cc1	87	.	.	.	.
Cc1c(C(=O)Nn2cnnc2)oc2ccccc12	.	.	74.3	.	.
O=C(c1cn(CC(=O)N2CCCC2)c2ccccc12)C1CCCCC1	50.5	.	53.8	.	.
CN(C)c1nc(-c2ccccc2)cc(C(F)(F)F)c1C#N	.	.	.	.	.
N#C/C(C(=O)Oc1ccccc1)=C1\C=Cc2ccccc2N1	.	.	.	.	.
O=c1cc2c(nn1Cc1ccccc1Cl)-c1ccccc1CC2	93.7	.	95.4	.	.
O=C(NC1CC1)C1CCN(Cc2cnn(-c3ccccc3)c2-n2cccc2)CC1	.	.	.	2	.
SMILES	CYP2C9 inh	CYP2C19 activ	CYP2C19 inh	PLAP activator	CYP2C9 activ
Cc1cc2nc(C)n3c4ccccc4nc3n2n1	.	.	.	.	.
O=C(CN1CCN(Cc2ccc3c(c2)OCO3)CC1)c1c[nH]c2ccccc12	.	.	.	.	.
COc1ccc(N2CCN(C(=S)Nc3cc(C)cc(C)c3)CC2)cc1	.	.	.	.	.
CCCCN(C)C(=O)C(Cc1ccccc1)NS(=O)(=O)c1ccc2c(c1)c(=O)n(C)c(=O)n2C (stereo not drawn)	.	.	.	.	.
CCOc1ccc(S(=O)(=O)N2CCCC2)cc1	.	.	.	.	.
Cn1nc(-c2ccccc2)c(CSc2ccccc2)c1Cl	.	.	.	.	.
CC(C)Cn1cc(C(=O)NCc2cccs2)c2c3ccccc3n(C)c2c1=O	.	.	.	.	.
